Bioassay records as filed in PubChem BioAssay.
Rab9 prom act – Rab9 promoter activation | Huh7 Rab9 promoter-luciferase reporter, luminescence, 24 h | Potency, µM (titrated, usually from 9.22 µM), for inactives: at the top dose activation, negative = inhibition, hits mostly activators | actives 2.8% (n = 320,000) | AID 485297; note: % of control where 0% means no effect; nearly all actives have a fitted effect of over 60% in size
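Steps: seed 1500 Huh7 Rab9-luc cells per well, rest 2 h at 37 °C; add compound in DMSO; incubate 24 h; add luciferase reagent, 10 min ambient; read luminescence.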
KinaseGlo FLuc – blocks Kinase-Glo luciferase, a counter-screen artifact; Kinase-Glo luciferase, ATP luminescence, 8 min; Potency, µM (doses to about 38.3 µM), without a hit: at the top dose activity change, negative = inhibition, most hits filed as inhibitors; AID 1379; actives 0.28% (n = 200,000); note: % is set by controls: 0 for no effect and ±100 for the full control effect; nearly all actives have a fitted effect of over 60% in size
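Luminescence was the read-out, taken after 8-minute incubation at ambient temperature. Luciferase turned over luciferin with 10 uM ATP in imidazole pH 7.2 buffer containing KCl, MgCl2, Tween 20 and BSA.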
SMN2 splice up – increases expression of the SMN2 splice variant | HEK293 SMN2-luciferase splicing reporter, luminescence, 30-36 h | actives 2.8% (n = 210,000) | Potency, µM (doses to about 46.1 µM), for inactives: at the top dose activity change, positive = activation, most hits filed as activators; note: % of control where 0% means no effect; nearly all actives have a fitted effect of over 55% in size
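HEK293 cells carry an SMN2 […]–luciferase reporter in which exon 7 inclusion puts luciferase in frame. Cells were plated 10-12 h before compound addition, then incubated 30-36 h at 37C. ONE-Glo luminescence was read; sodium butyrate at 4.5 mM final served as control.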
NPC1 promoter act – activators of NPC1 promoter; Huh7 NPC1 promoter luciferase reporter, 24 h; actives 2.4% (n = 320,000); Potency, µM (highest dose often 9.22 µM), for the others: at the highest dose activation, hits mostly activators; AID 485313; note: % of control where 0% means no effect; nearly all actives have a fitted effect of over 60% in size
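Quantitative HTS used a cell-based reporter: Huh7 cells stably bearing the NPC1 promoter upstream of luciferase were treated with compounds for 24 h, and promoter activation was read as luminescence.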
FLuc modulator – firefly luciferase modulation, counter-screen for miR-21 project. Potency, µM (top dose mostly 57.5 µM), for the others: at the top dose activity change, negative = inhibition, usual class: inhibitors. purified FLuc, Km substrates, luminescence inhibition. actives 6.9% (n = 360,000);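 note: plate controls were vehicle for no effect and reference inhibitor for full effect; nearly all actives have a fitted effect of over 55% in size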
Target sequence (P08659 whole entry, looked up): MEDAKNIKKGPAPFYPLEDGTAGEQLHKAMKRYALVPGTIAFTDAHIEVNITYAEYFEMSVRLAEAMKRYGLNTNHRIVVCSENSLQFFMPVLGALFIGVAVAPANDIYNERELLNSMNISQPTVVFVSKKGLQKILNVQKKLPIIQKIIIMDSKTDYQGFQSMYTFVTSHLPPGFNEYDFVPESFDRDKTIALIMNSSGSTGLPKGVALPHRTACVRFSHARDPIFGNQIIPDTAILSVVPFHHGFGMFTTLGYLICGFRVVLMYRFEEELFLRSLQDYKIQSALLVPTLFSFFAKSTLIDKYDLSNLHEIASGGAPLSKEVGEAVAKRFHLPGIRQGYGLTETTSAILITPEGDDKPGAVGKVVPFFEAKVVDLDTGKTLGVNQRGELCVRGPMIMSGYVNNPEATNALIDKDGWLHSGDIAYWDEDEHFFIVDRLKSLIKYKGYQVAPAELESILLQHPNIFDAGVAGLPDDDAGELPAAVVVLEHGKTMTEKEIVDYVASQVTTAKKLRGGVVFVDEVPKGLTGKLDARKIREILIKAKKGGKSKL
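Biochemical qHTS of compounds, final roughly 60 µM downward over six points, against 10 nM purified firefly luciferase using Km concentrations of substrates (10 uM D-luciferin, 10 uM ATP) in Tris acetate pH 7.5 buffer; luminescence output.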
ELG1 genotox – induces genotoxicity in HEK293T cells with luciferase-tagged ELG1; HEK293T ELG1-luciferase reporter, luminescence, 16 h; Potency, µM (top dose mostly 46 µM), without a hit: at the top dose activity change, positive = activation, actives largely listed as activators; actives 1.3% (n = 330,000); AID 504466; note: % of control where 0% means no effect; nearly all actives have a fitted effect of over 60% in size
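Genotoxicity was scored as increased ELG1-luciferase reporter signal, measured by ONE-Glo luminescence (30 min, room temperature). Compound or vehicle exposure of the HEK293T reporter cells lasted 16 hr at 37°C.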
* hit, by the source's call; ? = inconclusive; / = not tested or not shown; [ ] = remark or other dose. Compounds with a hit are over-represented: about 7.3% of the library has one in this group of screens. Calls come from the whole dose curve; as a rule, active = well fitted curve in the direction sought with a large enough effect; inconclusive = small, poorly fitted or top-dose-only effect, or another doubt; inactive = no such curve, though single readings can be large; an effect the other way counts as inactive or inconclusive. Potency is the fitted concentration of half-maximal effect.

SMILES	Rab9 prom act	KinaseGlo FLuc	SMN2 splice up	NPC1 promoter act	FLuc modulator	ELG1 genotox
Cc1nnc(Oc2ccccc2)c2ccccc12	15.3%	0.5%	-16.7%	-2.9%	?	17.4%
N#CC1=C(N)NC(SCC(=O)c2ccc(Br)cc2)=C(C#N)C12CCCCC2	-12.9%	-3.2%	-27.6%	-2.2%	-0.2%	-10.0%
CC(Cc1ccc(O)c(O)c1)(NN)C(=O)O (stereo not drawn)	/	-3.4%	-1.0%	/	/	/
Cc1cc(NC(=O)c2cccs2)ncc1NC(=O)c1cccc(F)c1	3.16µM*	-10.3%	?	27.4%	19µM*	?
CCn1c(SCC(=O)c2ccccc2)nnc1-c1cccs1	?	-3.7%	7.7%	?	9.53µM*	?
Cc1ccccc1C(=O)NCc1nc2cccnc2n1Cc1ccccc1	/	/	/	/	-2.2%	/
CC(C)c1ccc(CNc2ccc3c(c2)ncn3C)cc1	3.55µM*	/	/	3.16µM*	15.1µM*	9.5%
CCCCNC(=O)c1cc(-c2ccc(OC)cc2)on1	3.16µM*	-4.1%	14.1µM*	3.98µM*	8.49µM*	8.2µM*
CCc1ccn2cc(-c3ccc4c(c3)OCO4)nc2c1	?	/	/	?	0.0601µM*	0.184µM*
COC(=O)c1ccc(COc2ccc(-c3nnn(CC(N)=O)n3)cc2)cc1	-4.4%	1.0%	15.1%	2.8%	-0.6%	-13.2%
O=C(Cn1c(=O)nc(-c2ccccc2F)c2cc(Cl)ccc21)Nc1ccccc1C(F)(F)F	/	/	/	/	0.2%	/
CC1CCCCN1CCNC(=O)c1ccc(Cn2c(SCc3ccccc3)nc3cccnc32)cc1 (stereo not drawn)	/	/	7.7%	/	13.5µM*	/
O=C(CSc1ccccc1)N1CCc2c([nH]c3ccccc23)C1c1ccc(Cl)cc1 (stereo not drawn)	/	/	/	/	0.0%	/
CC1CCN(CC(=O)N2c3ccccc3Sc3cc4ccccc4cc32)CC1	/	-4.8%[7.66 µM]	-11.4%[9.22 µM]	/	/	/
CCc1ccc(C(=O)Nc2ccc3nc(C)ccc3c2)cc1	2.82µM*	/	/	3.55µM*	5.36µM*	?
O=C1NC(=Nc2ccccc2)S/C1=C\c1cccs1	3.16µM*	/	/	3.16µM*	12µM*	?
Cc1ccc(CNC(=O)c2nc(-c3ccc(Cl)cc3)n3c2CCCCC3)cc1	/	/	/	/	-12.4%	/
CCCOc1ccc(C(=O)Nc2cccc(-c3nc4ccccc4[nH]3)c2)cc1	/	/	?	/	4.78µM*	/
CC1CCCN(C(=O)COC(=O)COc2ccc(Cl)cc2)C1 (stereo not drawn)	/	/	/	/	/	1.4%
CCOC(=O)c1c(C)oc2nc(C)nc(NCCCN3CCN(c4cccc(C)c4)C(C)C3)c12 (stereo not drawn)	/	/	/	/	-8.7%	/
O=C(Nc1nnc(-c2ccc3c(c2)CCCC3)o1)c1c(F)cccc1F	27.4%	6.8%	-5.3%	13.7%	15.1µM*	18.7%
CCOc1cc(NC(=S)NCC2CCCO2)c(OCC)cc1NC(=O)c1ccc(F)cc1 (stereo not drawn)	-6.0%	-5.0%	/	-5.4%	26.9µM*	-1.6%
COc1cc(NC(=S)N2CCN(C(c3ccccc3)c3ccccc3)CC2)cc(OC)c1	-13.6%	0.7%	12.6µM*	2.1%	-2.0%	-18.6%
Cc1ccc2nc(-c3ccc(NC(=S)NC(=O)CC(C)C)cc3)sc2c1	1.12µM*	12.7%	31.3%	0.562µM*	23.9µM*	9.2µM*
O=C(NCc1cccnc1)/C(=C/c1ccc(-c2cccc(Cl)c2)o1)S(=O)(=O)c1ccccc1	-27.4%	5.0%	-99.3%	-29.3%	2.0%	-22.1%
O/C(=C\c1nc2ccccc2[nH]1)c1cccs1	3.98µM*	/	/	3.55µM*	13.5µM*	?
